Screens: PubChem, National Center for Advancing Translational Sciences (NCATS)
Pf growth 48h = P. falciparum growth inhibition at 48 hours (one generation). P. falciparum luciferase growth in erythrocytes, 48 h. Potency, µM (series often up to 28.7 µM), for inactives: top-dose activity change, negative = inhibition, usual class: inhibitors. actives 5.9% (n = 310,000). AID 504832; also: potency is read from the fitted curve at half-maximal effect; % is scaled to controls: 0 for no effect and ±100 for the full control effect
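In quantitative HTS format, infected erythrocytes bearing luciferase-reporter parasites were treated for a single generation at 37 C. Luminescence after adding detection reagent served as the growth measure.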
HCMV antiviral = human cytomegalovirus inhibition; activity change, negative = inhibition, % at 57.5 µM; HFF cells, HCMV-luciferase reporter, 72 h; stronger effect = lower value; actives 4.5% (n = 410,000); in the data active = activity change below about -60%; inconclusive = no clear call, values can overlap the other calls; inactive = above about -39%; also: % is scaled to controls: 0 for no effect and ±100 for the full control effect
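After 16 h attachment at 37C, HFF cells received test compound and HCMV-luciferase (1 PFU/cell); reporter luminescence read 72 h later, data normalized against buffer-only and known inhibitor Salinomycin.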
CHX counter = counter-screen hit for Shiga toxin inhibitors, cycloheximide. cell reporter, cycloheximide protein synthesis inhibition counterscreen. max response, %. actives 12% (n = 300,000); in the data active = max response mostly above about 13%, no sharp cut-off; inactive = mostly below about 14%; also: read at 38.3 µM for the half of the compounds with a filed dose; 0% is about no effect
HCV inh = blocks hepatitis C virus. Huh7.5.1 HCVcc-Cre infection, luciferase reporter, 44 h. Potency, µM (series often up to 41.8 µM), for the others: at the highest dose activity change, negative = inhibition, hits mostly inhibitors. actives 3.4% (n = 340,000). AID 651820; also: potency is read from the fitted curve at half-maximal effect; % is scaled to controls: 0 for no effect and ±100 for the full control effect
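Luciferase read-out (15 sec integration) after a 15 min room-temperature substrate step quantifies HCVcc-Cre infection. Cells, 1,000 per well, had compound added 4 h post-plating, then virus at ~0.5 moi, and were cultured 44 h.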
Shiga inhibitor = blocks Shiga toxin action in Vero cells. actives 9.2% (n = 290,000). inhibition, % at 38.7 µM. AID 2315. Vero cells, Shiga toxin protein synthesis inhibition reporter; in the data active = inhibition mostly above about 28%, no sharp cut-off; inactive = mostly below about 43%; also: 0% is about no effect
Pf growth 96h = P. falciparum growth inhibition at 96 hour, primary screen for plastid delayed-death inhibitors | actives 6.9% (n = 320,000) | Potency, µM (top dose mostly 28.7 µM), for inactives: at the highest dose activity change, negative = inhibition, actives largely listed as inhibitors | P. falciparum luciferase reporter growth, 96 h; also: potency is read from the fitted curve at half-maximal effect; % is scaled to controls: 0 for no effect and ±100 for the full control effect
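96 h incubation, 37 C, 5% CO2, of luciferase-reporter P. falciparum-infected RBCs (2% hematocrit, 0.05% parasitemia final) with test compounds; endpoint luminescence.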
* marks the source's active call; other numbers are inactive results; ? = inconclusive; / = no result given; [ ] = another dose, or the depositor's remark. Rows were chosen to be rich in hits. Some 21% of all compounds tested hit in one or more screens of this group. Unless noted, calls follow the shape of the dose curve; as a rule, active = well fitted inhibition curve with a large enough effect; inconclusive = small, poorly fitted or top-dose-only effect, or another doubt; inactive = no such curve, though single readings can be large or run the other way.

SMILES | Pf growth 48h | HCMV antiviral | CHX counter | HCV inh | Shiga inhibitor | Pf growth 96h
Cc1ccc(C2=NC(c3ccccc3)=Nc3ccc(Cl)cc3N2)cc1 | / | -4 | / | / | / | /
O=C(N/N=C/c1ccc(Cl)cc1)Nc1ccccc1 | 31% | 14 | 39* | 0% | 50* | -25%
CCOC(=O)c1ccc(NC(=S)NC(=O)C2CCCC2)cc1 | ? | 50 | 27* | -7% | 21 | 43%
COC(=O)c1cccc(NC(=O)/C=C/c2ccc3c(c2)OCO3)c1 | 243% | -3 | 43* | ? | 21* | 6%
COC(=O)c1cc(NC(=O)Nc2ccccc2)ccc1Cl | 54% | -31 | 41* | ? | 92* | ?
Cc1cnc(C(=O)OCC(=O)c2csc(N3CCCCC3)n2)cn1 | -17% | 43 | 51* | -13% | 36 | -16%
O=C(COc1ccc(F)cc1Br)NCc1ccccn1 | 103% | 38 | 48* | 0% | 61* | 89%
Cc1ccc2c(Cl)cc(Cl)c(OCC(=O)N3CCOCC3)c2n1 | ? | 9 | / | 7% | / | ?
CC(C)n1ncc2c(C(=O)N3CCN(S(=O)(=O)c4cccc(F)c4)CC3)cc(C3CC3)nc21 | / | -17 | / | / | / | /
Cc1ccc(C(=O)OCC(=O)c2ccc(Cl)s2)s1 | 118% | -10 | 53* | ? | 83* | /
Cc1cccc(NC(=O)c2ccccc2OCC(=O)c2ccccc2)c1 | 17% | ? | -4 | ? | -11 | 20%[5.75 µM]
COc1ccc(S(=O)(=O)NCc2ccncc2)cc1NC(=O)c1ccccc1 | -7% | -79* | / | -3% | / | ?
C=CCNC(=O)CSc1nnc(-c2cccc(S(=O)(=O)N3CCOCC3)c2)o1 | / | 7 | / | / | / | /
O=C(COC(=O)/C=C/c1ccc(OC(F)F)cc1)Nc1ccc(N2CCOCC2)cc1 | -17% | -30 | / | ? | / | 12%
C[C@@H]1CN([C@H](C)CO)C(=O)CCCn2nncc2CO[C@H]1CN(C)C(=O)Nc1ccc2c(c1)OCCO2 | / | 44 | / | / | / | /
COc1ccc(OC(=O)c2cc3ccccc3o2)cc1 | 6% | -20 | 16 | 10% | 48 | ?
COc1ncc(-c2c(-c3ccccc3OC)sc3ccccc23)cn1 | / | -5 | / | / | / | /
Cc1ccc(S(=O)(=O)N2CC(O)CC2C(=O)OCc2nc3sc(C)c(C)c3c(=O)[nH]2)cc1 (stereo unspecified) | 12µM* | -26 | -4 | 6% | -2 | 13µM*
CCOc1cccc(OCCOCCN2CCCC2)c1 | 3% | 32 | -3 | -19% | -1 | 1%
Cc1ccc2cc3cc(C(=O)N4CCN(c5ccccc5)CC4)oc3nc2c1 | / | 33 | / | / | / | /
O=C(c1cccc(F)c1)N1CCN(C(=O)c2cc(-c3ccc(Cl)cc3Cl)on2)CC1 | -10% | -33 | -2 | -7% | -2 | -17%
CC(CNC(=O)c1cc(COc2c(F)cccc2F)on1)c1ccccc1 (stereo unspecified) | 8% | 34 | 16 | -12% | -6 | -1%
O=C(Nc1ccccn1)c1ccc(Br)c(S(=O)(=O)N2CCCC2)c1 | -22% | -34 | 34* | ? | 50* | -27%
COc1ccc(-c2cnnn2-c2ccc(NC(=O)c3ccccc3OC)cc2)cc1 | / | -6 | / | / | / | /
COc1cc(O)c(C(C)=O)c(CC(=O)O)c1 | 33% | 17 | 2 | 3.2µM* | 2 | ?
SMILES | Pf growth 48h | HCMV antiviral | CHX counter | HCV inh | Shiga inhibitor | Pf growth 96h
CC(=O)c1cccc(NC(=O)C(C)OC(=O)c2ccc(-n3cnnn3)cc2)c1 (stereo unspecified) | 10µM* | -25 | / | ? | / | 12µM*
COc1ccc(/C=C/C(=O)N2CCN(c3ccccc3)CC2)cc1S(=O)(=O)N1CCOCC1 | -18% | ? | -1 | 32µM* | 16 | ?
O=C(Nc1cnccn1)Nc1ccccc1F | 36% | -2 | 13 | -4% | 20 | 26%
Cc1cccc(N(C)C(=O)C(Cc2ccccc2)NS(=O)(=O)c2cccc3nsnc23)c1 (stereo unspecified) | / | -23 | / | / | / | /
COc1ccc(C)cc1S(=O)(=O)Nc1cc2c3c(c1)C(C)C(=O)N3CCC2 (stereo unspecified) | ? | -1 | / | 8% | / | ?
Cc1ccc(-c2noc(-c3ccccc3NC(=O)C3CC(=O)N(c4ccc(C)cc4)C3)n2)cc1 (stereo unspecified) | / | 53 | / | / | / | /
Oc1cccc(Nc2nc(NCC3CCCO3)c3ccccc3n2)c1 (stereo unspecified) | 0.37µM* | / | 8 | ? | 11 | -18%
CCOC(=O)c1cnc(-n2nc(C)cc2C)nc1NNc1ncc(-c2ccccc2)cn1 | 3.3µM* | / | -1 | ? | 16 | 1.7µM*
CC(C)(C)OC(=O)n1cc(/C=N/NC(=O)c2ccco2)c2ccccc21 | -5% | 90 | 37* | ? | 68* | -2%
C1=C(c2cccc3ccccc23)N2CCN=C2S1 | ? | 40 | -4 | ? | 46 | 13µM*
CC(C)c1ccc(NC(=O)c2cc3c(=O)[nH]c4ccccc4c3n2C)cc1 | / | -23 | / | / | / | /
COc1ccc(/C=C(/NC(=O)c2cccs2)C(=O)NC(C)(C)C)cc1OC | 11% | -17 | -3 | -9% | / | 9.3µM*
Cc1cccc(Cn2c(SCc3ccc(C(=O)NCCc4ccccc4)cc3)nc3cccnc32)c1 | / | 3 | / | / | / | /
O=C(O)c1ccn2c(C(=O)c3ccccc3)c(-c3ccccc3)cc2c1 | 24% | 11 | -3 | 11% | -3 | 0%
Cc1ccc(NC(=O)c2cc(S(=O)(=O)N3CCCCC3)c[nH]2)cc1N(C)C | / | 0 | / | / | / | /
CCSc1nnc(NC(=O)Nc2cccc(C)c2)s1 | 33% | -26 | 38* | -24% | 101* | 0%
C/C(=N\NC(=O)c1cc(-c2ccccn2)nc2ccccc12)c1cccc([N+](=O)[O-])c1 | ? | 48 | 5 | ? | -7 | 10µM*
Cc1ccc(/C=C/C(=O)Nc2ccc(Oc3ccccc3)cc2)o1 | 5% | -30 | 26* | 11µM* | 54 | ?
CC(=O)OCc1cnc(C)c2oc(=O)c(C(=O)Nc3cc(F)ccc3C)cc12 | / | 9 | / | / | / | /
COc1ccc(C(=O)Nc2nc(C)c(C(C)=O)s2)cc1S(=O)(=O)N1CCOCC1 | -7% | -92* | / | -16% | / | ?
COc1cccc2c1C(=O)c1c(O)c3c(c(O)c1C2=O)C[C@@](O)(C(=O)CO)C[C@@H]3O[C@H]1C[C@H](N)[C@H](OC2CCCCO2)[C@H](C)O1 (stereo partly specified) | 3.8µM* | / | / | / | / | 4.3µM*
COc1ccc(N2CC(C)(C)C[C@H]2/C=C/C(=O)OC(C)(C)C)cc1 | / | -7 | / | / | / | /
CCOc1ccc(C2(C)NC(=O)N(CCN(C)C)C2=O)cc1 (stereo unspecified) | -20% | 9 | -3 | ? | / | ?
Cc1ccc(NC(=O)c2nc(S(=O)(=O)Cc3ccc(F)cc3)ncc2Cl)cc1C | / | -98* | / | / | / | /
Oc1ccc(Cl)cc1C1=NNC(c2cccs2)C1 (stereo unspecified) | 3.3µM* | 16 | 43* | ? | 141* | 12µM*
